Source: PubChem BioAssay
HEK293 cAMP ctrl: parental HEK293 cAMP activation (counter-screen); AID 938; Potency, µM (highest dose often 57.1 µM), actives largely listed as activators; hit rate 2.5% among 73,000; parental HEK293 CNG cAMP sensor, membrane potential fluorescence; note: nearly all actives have a fitted effect of over 55% in size
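Parental HEK 293 cells stably expressing a cAMP-gated CNG channel were loaded with membrane potential dye containing 100 uM RO 20-1724 for 60 min. Compound added for 30 min; depolarization read as fluorescence intensity at 590 nm.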
DNA Pol III inh: blocks replication by bacterial DNA polymerase III holoenzyme. reconstituted DNA polymerase III holoenzyme replication, biochemical. Potency, µM (top dose mostly 57.1 µM). hit rate 0.25% among 71,000. AID 603
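Reconstituted *E. coli* holoenzyme (0.35 nM Pol III, 1 nM beta, 154 nM SSB, 2 nM primase) was preincubated with compound for 15 min at RT. Synthesis on 1.4 nM ssM13Gori ran 35 min, then was stopped with PicoGreen/EDTA and read as dsDNA fluorescence.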
TSHR agonist: agonists of human thyroid stimulating hormone receptor | hit rate 0.48% among 73,000 | HEK293-CNG-TSHR cells (CNG channel as cAMP sensor), membrane potential dye, cAMP | P16473 | Potency, µM (series often up to 57.1 µM), hits mostly activators; active = well fitted activation curve with a large enough effect in the main read-out, with a control signal flat, not every such curve was filed as active; inconclusive = small, poorly fitted or top-dose-only effect, or a change in a side signal; inactive = no such curve, though single readings can be large or run the other way; reference of the percent scale not stated here;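 note: the control signal comes from parental cells without the receptor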
Target sequence (P16473 whole entry, looked up): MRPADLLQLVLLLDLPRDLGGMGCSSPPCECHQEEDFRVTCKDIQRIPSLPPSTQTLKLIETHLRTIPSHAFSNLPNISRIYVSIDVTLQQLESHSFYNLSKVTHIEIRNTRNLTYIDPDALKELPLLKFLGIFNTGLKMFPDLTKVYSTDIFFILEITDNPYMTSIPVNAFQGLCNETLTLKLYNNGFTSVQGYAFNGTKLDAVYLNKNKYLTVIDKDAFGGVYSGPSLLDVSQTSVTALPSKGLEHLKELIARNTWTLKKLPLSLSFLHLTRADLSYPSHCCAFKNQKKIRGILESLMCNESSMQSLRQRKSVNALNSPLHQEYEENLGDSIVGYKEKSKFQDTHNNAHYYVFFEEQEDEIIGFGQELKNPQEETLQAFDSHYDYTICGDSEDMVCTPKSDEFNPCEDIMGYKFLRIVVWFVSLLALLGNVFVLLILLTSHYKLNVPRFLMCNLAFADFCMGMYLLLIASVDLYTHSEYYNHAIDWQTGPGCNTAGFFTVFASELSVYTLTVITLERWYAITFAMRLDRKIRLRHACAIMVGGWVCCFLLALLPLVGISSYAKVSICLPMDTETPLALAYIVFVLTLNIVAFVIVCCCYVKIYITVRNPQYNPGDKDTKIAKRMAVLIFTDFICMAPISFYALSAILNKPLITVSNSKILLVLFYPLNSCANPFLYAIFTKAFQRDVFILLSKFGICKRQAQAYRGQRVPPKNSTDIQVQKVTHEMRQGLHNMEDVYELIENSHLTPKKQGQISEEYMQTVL
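HEK 293 cells stably expressing TSHR and a cAMP-gated CNG channel; parental CNG-only cells as counterscreen. Cells preloaded 60 min with membrane potential dye plus 100 uM RO 20-1724, then compound 30 min; fluorescence read at 590 nm.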
YjeE inh: displaces an ADP probe from E. coli YjeE (TsaE); P0AF67; purified YjeE enzyme, qHTS inhibition assay; Potency, µM; hit rate 0.05% among 71,000; AID 605
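Purified YjeE (10 uM) with BODIPY Texas Red-labeled ADP probe (2 uM); compounds pin-transferred, 15 min at room temperature. Binding inhibition read as decreased fluorescence polarization; ADP titration as control.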
BRCT PPI red: disrupts BRCA1 BRCT binding to phosphoprotein, red fluorophore readout; Potency, µM (highest dose often 76.9 µM), most hits filed as inhibitors; hit rate 0.03% among 75,000; BRCT-phosphopeptide binding, red fluorescence polarization; AID 892; P38398
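Fluorescence polarization: 100 nM His-tagged BRCA1 BRCT with 100 nM TAMRA-labelled phospho-BACH1 decapeptide, phosphate buffer pH 7.3 with 150 mM NaCl, DTT, 0.01% Tween 20; 12 min RT. Binding inhibition seen as FP decrease.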
BRCT inh green: BRCA1 BRCT-phosphoprotein interaction inhibition | P38398 | AID 875 | Potency, µM (top dose mostly 76.9 µM), most hits filed as inhibitors | hit rate 0.05% among 75,000 | BRCA1 BRCT-phosphopeptide binding, green fluorescence polarization
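Compounds were incubated for 12 min at room temperature with a complex of 100 nM fluorescein-tagged pBACH1 decapeptide and 250 nM His-tagged BRCT protein. Buffer was phosphate pH 7.3 with EDTA, DTT and Tween 20. Disruption of binding lowers the polarization signal.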
Numbers stand for hits; 0 = inactive; ? = inconclusive; - = no result given; ! = not active in a repeat; [ ] = another dose, or the depositor's remark. Most compounds without a hit are left out; they make up all but 3.2% or so of the library. Unless noted, calls come from the whole dose curve; as a rule, active = well fitted curve in the direction sought with a large enough effect; inconclusive = small, poorly fitted or top-dose-only effect, or another doubt; inactive = no such curve, though single readings can be large; an effect the other way counts as inactive or inconclusive.

SMILES	HEK293 cAMP ctrl	DNA Pol III inh	TSHR agonist	YjeE inh	BRCT PPI red	BRCT inh green
COc1ccc(C(c2nnnn2Cc2ccc(F)cc2)N2CCN(c3ccccc3)CC2)cc1 (configuration not stated)	0	0	-	0	0	0
CCOC(=O)c1cnn(-c2nc(-c3ccccc3)nc3c2COC(C)(C)C3)c1N	0	0	25.1µM	0	0	0
COc1ccc(S(=O)(=O)N2CCC(C(=O)N3CCc4ccccc4C3)CC2)cc1	32µM	0	?	0	0	0
CCCCOc1ccccc1Cn1c(=O)oc2ccc(C)cc21	15.8µM	0	?	0	0	0
O=C(c1cn(-c2ccccc2)nc1-c1ccc(Cl)s1)N1CCOCC1	0	0	25µM	0	0	0
O=C(c1cn(-c2ccccc2)nc1-c1ccccc1)N1CCOCC1	0	0	0	0	0	0
CCOC(=O)C(Cc1ccccc1)C(=O)Nc1nccs1 (configuration not stated)	0	0	0	0	0	0
Cc1cc(-c2nnco2)c(C)n1-c1ccc(F)cc1	16µM	0	?	0	0	0
CN(Cc1cnn(C)c1)C(=O)c1cc2ccccc2oc1=O	0	0	0	0	0	0
C[C@@H]1C=C[C@](Cc2ccccc2)(C(=O)O)N1C(=O)c1ccccc1	0	0	0	0	0	0
O=C(c1ccccc1CCc1ccccc1)N1CCN(c2ccccn2)CC1	16µM	0	?	0	0	0
O=C1c2ccccc2C(=O)N1CCCCN(C(=O)c1ccco1)c1ccc(Cl)cc1	25µM	0	?	0	0	0
COc1ccc2[nH]c(=O)c(CN(Cc3ccco3)Cc3nnnn3Cc3ccccc3)cc2c1	0	0	0	0	0	0
CNCC[C@@H](Oc1ccccc1C)c1ccccc1	32µM	0	?	0	0	0
Clc1ccccc1C(c1ccccc1)(c1ccccc1)n1ccnc1	0	0	39.8µM!	0	0	0[3.08 µM]
CCOc1ccc2[nH]c(=O)c(CN(Cc3ccco3)Cc3nnnn3Cc3ccccc3)cc2c1	32µM	0	?	0	0	0
CCC(c1nnnn1C1CCCC1)N(Cc1cccs1)Cc1cc2cc(C)ccc2[nH]c1=O (configuration not stated)	0	0	-	0	0	0
O=C(NC12CC3CC(CC(C3)C1)C2)N1CCN(C(=O)C2CCCO2)CC1 (configuration not stated)	0	0	0	0	0	0
COc1ccccc1CNc1cc(-c2ccccc2C)ncn1	16µM	0	?	0	0	0
Cc1cc(NC(=O)CCC(=O)N(CCC(C)C)C(C(=O)NC2CCCC2)c2cccnc2)no1 (configuration not stated)	0	0	0	0	0	0
Cc1ccc(C)c(-n2c(SCC(=O)Nc3nnc(C)s3)nnc2-c2ccoc2C)c1	2.51µM	0	?	0	0	0
O=S(=O)(O)[C@@H](CO)c1ccccc1 (tested in a mixture with another compound)	0[11.4 µM]	0[11.4 µM]	0[11.4 µM]	0	0[15.4 µM]	0[15.4 µM]
Cc1ccc2c3c(c(SCC(=O)Nc4nonc4C)nc2c1)CCCC3	7.94µM	0	?	0	0	0
COc1cc(C2Nc3cccc4cccc(c34)N2)ccc1OC(C)=O	1.3µM	0	?	0	0	0
COc1ccc(N(C(=O)c2ccco2)S(=O)(=O)c2cc(OC)ccc2OC)cc1	16µM	0	?	0	0	0
SMILES	HEK293 cAMP ctrl	DNA Pol III inh	TSHR agonist	YjeE inh	BRCT PPI red	BRCT inh green
CCCCOC(=O)C1=C(C)Nc2ncnn2C1c1cccc(OC)c1 (configuration not stated)	0	0	0	0	0	0
Cc1ccc2cc(CN(Cc3cccs3)Cc3nnnn3CC3CCCO3)c(=O)[nH]c2c1C (configuration not stated)	0	0	-	0	0	0
CCOCC(=O)Nc1c(C(=O)Nc2ccccc2OC)oc2ccccc12	25µM	0	?	0	0	0
N#CCSc1nc2c(sc(=S)n2Cc2ccco2)c(=O)n1-c1ccc(F)cc1	?	0	?	0	0	0
CCCCC[C@H](O)/C=C\[C@@H]1[C@H](O)CC(=O)[C@@H]1CCCCCCC(=O)O	0.0025µM	0	?	0	0	0
CCc1c(C)c2ccc(OCC(=O)OC(C)C)c(C)c2oc1=O	25.1µM	0	?	0	0	0
